“And” between values parts separate entries of the source, which are not always exact repeats. Equal values may be shown once. Results filed as inconclusive are left out. The source made the active and inactive calls. Unless noted, calls come from the whole dose curve; as a rule, active = well fitted curve in either direction with a large enough effect (not every such curve was filed as active); inconclusive = small, poorly fitted or top-dose-only effect, or another doubt; inactive = flat fitted curve, though single readings scatter.
Tests used:
[1] = AP1 Signaling Pathway (AID 357);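 note: ME-180 reporter cells stimulated with EGF at its EC50 level; % is set by controls: 0 for no effect and ±100 for the full control effect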
Summary of the method: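 AP-1-bla ME-180 cells, Opti-MEM + 0.5% dialyzed FBS, plated overnight 37 °C. Cpd titration + EC50 EGF, 5 h 37 °C. CCF4 2.5 h RT; ex 405, em 460/530 ratio → %activity, AC50.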

[2] = NFAT Signaling Pathway (AID 444); conditions: Jurkat NFAT-bla M1, carbachol, beta-lactamase ratio, 5 h; at 17.2 µM (top of the series);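 note: carbachol stimulus at about its EC50 of 1 µM final; % is set by controls: 0 for no effect and ±100 for the full control effect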
Summary of the method: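 Jurkat cells with NFAT-driven β-lactamase reporter and co-expressed M1 receptor, stimulated with carbachol (final 1 uM, ~EC50), compound titration, 5 h at 37 °C. CCF4 loaded 1 h at RT; 460/530 nm ratio gave %activity and AC50.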

[3] = Stat Signaling Pathway (AID 446);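 note: ME-180 cervical cancer cells given 40 pM IL-6 alongside compound; SIE-controlled beta-lactamase reporter measured as 460/530 nm FRET emission ratio; % is set by controls: 0 for no effect and ±100 for the full control effect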
Summary of the method: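 IL-6/STAT signaling read in ME-180 cells via an SIE beta-lactamase reporter. Stimulus was 40 pM IL-6 (its AC50) for 5 hrs, so both activation and inhibition register.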

[4] = molecular target: Glucocorticoid receptor (Homo sapiens) (UniProt P04150); test: GR-GFP Redistribution (AID 450;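 active = compounds whose dose series gives a full or clear partial fitted curve of increased nuclear translocation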; note: potency is the fitted concentration of half-maximal effect); conditions: U2OS GR-GFP nuclear translocation, laser cytometry, 2 h
[5] = molecular target: Glucocorticoid receptor (Homo sapiens) (UniProt P04150); test: GR-EFC Redistribution (AID 451; calls by dose curve; note: potency is the fitted concentration of half-maximal effect); conditions: CHO-K1 GR-EFC translocation, beta-gal luminescence, 2 h
Summary of the method: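 CHO-K1 cells expressing nuclear EA and GR-ED fragments of b-gal; compounds titrated up to 46 uM final, 2 h at 37 C. GR nuclear translocation read as complemented b-gal luminescence after 1 h RT detection.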

[6] = molecular target: 3',5'-cyclic-AMP phosphodiesterase 4B (Homo sapiens) (UniProt Q07343); test: qHTS Assay for Inhibitors of PDE-IV (AID 607; active = well fitted activation curve with a large enough effect in the main read-out, with a control signal flat, not every such curve was filed as active; note: % of control where 0% means no effect)
Summary of the method: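 Live HEK293 cells with a modified cyclic nucleotide-gated (CNG) channel report intracellular cAMP via membrane-potential dye fluorescence (ex 535/em 590 nm). Endogenous PDE-IV was targeted. Compounds were tested at up to 22.9 uM final; RO 20-1724 100 uM served as control.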

[7] = qHTS Assay for Lipid Storage Modulators (AID 1519; calls by dose curve); conditions: Drosophila S3 cells, BODIPY lipid droplet/cell ratio, laser cytometry, cells loaded with oleic acid; for activity change, negative = inhibition: at 25.7 µM (top of the series)
Summary of the method: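 Cells seeded at 5,000 per well were treated with compounds over a concentration series and loaded with oleic acid (400 uM, as added). Lipid droplet fluorescence (488 nm excitation, 500-530 nm channel) was read by laser-scanning cytometry and normalized to 20 uM Triacsin C.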

[8] = molecular target: Ubiquitin carboxyl-terminal hydrolase 1 (Homo sapiens) (UniProt O94782); test: Inhibitors of USP1/UAF1: Pilot qHTS (AID 504865; active = well fitted curve in the direction sought with a large enough effect; an effect the other way counts as inactive or inconclusive;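 note: rhodamine fluorescence freed from ubiquitin-rhodamine substrate followed over time; top concentration of the series differs between compounds; % is set by controls: 0 for no effect and ±100 for the full control effect; nearly all actives have a fitted effect of over 35% in size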)
Summary of the method: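 Deubiquitinase activity followed as kinetic rhodamine fluorescence release from 150 nM Ub-Rho. 1 nM USP1/UAF1 with compound, after 15 min room-temperature preincubation, in HEPES pH 7.8 buffer containing TCEP, EDTA, BSA and Tween-20.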

[9] = molecular target: Mitogen-activated protein kinase 10 (Mus musculus) (UniProt Q61831); test: JNK3 AlphaScreen Assay (AID 530);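 note: kinase came from lysate of stimulated human HepG2 cells; signal reports phosphorylation of biotinylated GST-cJun 1-79 at Ser73 with 10 µM ATP; % is set by controls: 0 for no effect and ±100 for the full control effect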
Summary of the method: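 Pre-activated (IL-1β/TNFα) JNK3 in HepG2 lysates phosphorylates biotin-GST-cJun(1-79), 10 uM ATP; anti-phospho-cJun(Ser73) AlphaScreen read at room temperature, pH 7.6 Tris buffer. Compounds pre-incubated 15 min as titrations.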

[10] = molecular target: Cytochrome P450 1A2 (Homo sapiens) (UniProt P05177); test: p450-cyp1a2 (AID 410; calls by dose curve; note: potency is the fitted concentration of half-maximal effect;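 for activity change, negative = inhibition: -100% = full effect of reference inhibitor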)
Summary of the method: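 20nM CYP1A2 with 100uM Luciferin-ME (at Km) in 100mM KPO4; compound preincubated 10 min, NADPH regeneration added, 60 min at room temperature. Luciferin quantified by luminescence after detection reagent; normalized to 57 uM furafylline.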

[11] = molecular target: ATP-dependent 6-phosphofructokinase (Trypanosoma brucei brucei) (UniProt O15648); test: qHTS Assay to Find Inhibitors of T. brucei phosphofructokinase: hit validation (AID 492961; active = well fitted curve in the direction sought with a large enough effect; an effect the other way counts as inactive or inconclusive; note: % is set by controls: 0 for no effect and ±100 for the full control effect)
Summary of the method: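 Luminescence from ADP-Glo reports ADP generated as T. brucei PFK (1.25 nM) phosphorylates 0.5 mM fructose-6-phosphate using 0.1 mM ATP. Reactions ran 45 min at room temperature, pH 8.0.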

[12] = molecular target: Luciferin 4-monooxygenase (Photinus pyralis) (UniProt P08659); test: Biochemical firefly luciferase enzyme assay for NPC (AID 624030; active = well fitted curve in the direction sought with a large enough effect; an effect the other way counts as inactive or inconclusive;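 note: purified P. pyralis luciferase at 10 nM with luciferin and ATP substrate; 0% = DMSO and -100% = full luciferase inhibition by PTC124 control; nearly all actives have a fitted effect of over 70% in size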)
Summary of the method: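 Purified P. pyralis luciferase at 10 nM in 50 mM Tris Acetate (final), luminescence read within 5 minutes of enzyme addition to compounds. Activity normalised to PTC124 versus DMSO; concentration-response curves classed by r2, magnitude and activity.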

[13] = qHTS profiling for inhibitors of Plasmodium falciparum proliferation (AID 504749; active = well fitted curve in the direction sought with a large enough effect; an effect the other way counts as inactive or inconclusive;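 note: 0% = DMSO vehicle and full inhibition = artemisinin control; nearly all actives have a fitted effect of over 60% in size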); conditions: P. falciparum in erythrocytes, SYBR Green DNA, 72 h, at 12.8 µM (top of the series)
Summary of the method: (§1)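 P. falciparum-infected erythrocytes (0.3% parasitemia, 2.5% hematocrit) incubated with compound 72 h at 37 C, 5% CO2. Parasite DNA detected by SYBR Green after lysis, overnight at room temperature; normalised to 0.29 uM artemisinin and DMSO.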

AS120 = test: as above; conditions: P. falciparum in erythrocytes, SYBR Green DNA, 72 h; series mostly up to 28.7 µM
Summary of the method: as §1

ATS189 = test: as above; conditions: P. falciparum in erythrocytes, SYBR Green DNA, 72 h; series mostly up to 28.7 µM
Summary of the method: as §1

DFO2036 = test: as above; conditions: P. falciparum in erythrocytes, SYBR Green DNA, 72 h; series mostly up to 28.7 µM
Summary of the method: as §1

[14] = molecular target: Cytochrome P450 3A4 (Homo sapiens) (UniProt P08684); test: qHTS Assay for Activators of Cytochrome P450 3A4 (AID 885; active = well fitted curve in the direction sought with a large enough effect; an effect the other way counts as inactive or inconclusive; note: nearly all actives have a fitted effect of over 65% in size)
Summary of the method: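 Quantitative HTS format: compounds preincubated with 20nM human CYP3A4 and Luciferin-PPXE substrate at KM, reaction started by NADPH regeneration, stopped after 60 min, luciferase luminescence read 20 min later.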

[15] = measured here: cell count channel max response
[16] = measured here: lipid channel max response

Chain of Ubiquitin carboxyl-terminal hydrolase 1 (Homo sapiens) (O94782 whole entry, looked up): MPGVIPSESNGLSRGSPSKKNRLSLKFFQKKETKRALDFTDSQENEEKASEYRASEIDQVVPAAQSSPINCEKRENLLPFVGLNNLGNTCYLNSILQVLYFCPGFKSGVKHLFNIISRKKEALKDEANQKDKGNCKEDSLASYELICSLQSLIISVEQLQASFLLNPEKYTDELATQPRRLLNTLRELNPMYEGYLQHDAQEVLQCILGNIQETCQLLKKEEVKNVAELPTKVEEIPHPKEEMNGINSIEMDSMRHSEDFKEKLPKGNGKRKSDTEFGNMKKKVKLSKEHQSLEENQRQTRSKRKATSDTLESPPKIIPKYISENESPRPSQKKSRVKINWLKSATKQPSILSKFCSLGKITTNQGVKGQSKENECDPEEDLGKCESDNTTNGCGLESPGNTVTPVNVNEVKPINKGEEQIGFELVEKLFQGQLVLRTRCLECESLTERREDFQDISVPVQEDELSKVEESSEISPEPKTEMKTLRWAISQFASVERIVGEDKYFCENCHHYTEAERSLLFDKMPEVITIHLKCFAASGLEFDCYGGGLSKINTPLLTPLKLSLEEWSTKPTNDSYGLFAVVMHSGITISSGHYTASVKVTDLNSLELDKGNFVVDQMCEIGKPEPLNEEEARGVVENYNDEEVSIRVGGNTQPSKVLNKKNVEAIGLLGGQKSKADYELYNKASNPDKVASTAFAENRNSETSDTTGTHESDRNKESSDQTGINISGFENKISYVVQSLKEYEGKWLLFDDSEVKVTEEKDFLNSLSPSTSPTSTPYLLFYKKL
Chain of Cytochrome P450 1A2 (Homo sapiens) (P05177 whole entry, looked up): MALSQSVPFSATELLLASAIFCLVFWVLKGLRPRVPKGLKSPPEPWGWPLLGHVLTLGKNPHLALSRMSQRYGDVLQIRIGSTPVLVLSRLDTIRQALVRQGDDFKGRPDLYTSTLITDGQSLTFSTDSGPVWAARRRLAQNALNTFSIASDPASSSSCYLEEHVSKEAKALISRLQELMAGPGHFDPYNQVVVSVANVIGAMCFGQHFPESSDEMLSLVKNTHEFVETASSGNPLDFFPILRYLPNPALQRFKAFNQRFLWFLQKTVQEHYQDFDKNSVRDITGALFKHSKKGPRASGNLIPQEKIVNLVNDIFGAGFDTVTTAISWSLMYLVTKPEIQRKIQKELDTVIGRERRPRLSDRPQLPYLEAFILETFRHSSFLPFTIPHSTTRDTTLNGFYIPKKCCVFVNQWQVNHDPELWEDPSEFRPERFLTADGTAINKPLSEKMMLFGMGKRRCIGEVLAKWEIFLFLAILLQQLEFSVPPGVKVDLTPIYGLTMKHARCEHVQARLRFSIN
Chain of 3',5'-cyclic-AMP phosphodiesterase 4B (Homo sapiens) (Q07343 whole entry, looked up): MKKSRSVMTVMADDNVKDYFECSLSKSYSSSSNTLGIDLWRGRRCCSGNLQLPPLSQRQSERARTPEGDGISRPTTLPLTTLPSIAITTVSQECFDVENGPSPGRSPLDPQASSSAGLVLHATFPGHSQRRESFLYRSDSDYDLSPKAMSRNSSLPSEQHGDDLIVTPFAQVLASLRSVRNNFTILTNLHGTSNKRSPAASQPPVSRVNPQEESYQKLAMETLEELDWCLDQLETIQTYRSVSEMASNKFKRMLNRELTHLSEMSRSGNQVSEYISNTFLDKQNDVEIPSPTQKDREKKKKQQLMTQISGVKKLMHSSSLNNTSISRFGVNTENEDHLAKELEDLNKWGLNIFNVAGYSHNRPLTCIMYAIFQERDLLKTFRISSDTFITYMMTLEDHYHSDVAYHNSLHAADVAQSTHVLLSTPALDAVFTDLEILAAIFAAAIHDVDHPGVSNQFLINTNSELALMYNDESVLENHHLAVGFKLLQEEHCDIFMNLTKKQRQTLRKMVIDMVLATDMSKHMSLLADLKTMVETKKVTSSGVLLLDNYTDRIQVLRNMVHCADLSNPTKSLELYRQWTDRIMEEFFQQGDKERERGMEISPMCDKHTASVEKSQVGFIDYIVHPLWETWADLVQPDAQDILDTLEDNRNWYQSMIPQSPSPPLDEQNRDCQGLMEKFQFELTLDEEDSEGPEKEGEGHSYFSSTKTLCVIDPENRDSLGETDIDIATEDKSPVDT
Chain of Glucocorticoid receptor (Homo sapiens) (P04150 whole entry, looked up, the tested form may be a part): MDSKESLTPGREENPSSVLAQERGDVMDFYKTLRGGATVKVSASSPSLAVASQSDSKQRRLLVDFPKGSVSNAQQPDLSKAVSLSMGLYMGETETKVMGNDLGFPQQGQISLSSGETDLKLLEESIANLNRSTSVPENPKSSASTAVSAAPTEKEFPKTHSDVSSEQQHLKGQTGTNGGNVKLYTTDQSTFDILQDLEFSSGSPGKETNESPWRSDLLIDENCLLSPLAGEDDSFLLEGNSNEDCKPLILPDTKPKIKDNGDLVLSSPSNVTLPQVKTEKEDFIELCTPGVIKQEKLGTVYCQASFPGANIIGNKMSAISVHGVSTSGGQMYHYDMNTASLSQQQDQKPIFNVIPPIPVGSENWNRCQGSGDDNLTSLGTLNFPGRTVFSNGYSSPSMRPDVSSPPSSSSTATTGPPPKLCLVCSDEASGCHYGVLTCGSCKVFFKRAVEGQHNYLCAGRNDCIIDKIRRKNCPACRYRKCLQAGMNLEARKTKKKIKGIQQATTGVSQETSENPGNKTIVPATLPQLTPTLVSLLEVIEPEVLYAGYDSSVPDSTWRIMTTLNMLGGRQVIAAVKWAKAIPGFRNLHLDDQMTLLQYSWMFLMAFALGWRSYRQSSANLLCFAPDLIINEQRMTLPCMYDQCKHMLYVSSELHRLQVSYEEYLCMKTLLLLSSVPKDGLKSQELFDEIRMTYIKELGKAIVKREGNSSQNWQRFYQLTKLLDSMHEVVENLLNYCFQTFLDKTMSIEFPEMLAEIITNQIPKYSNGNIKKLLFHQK
Chain of Cytochrome P450 3A4 (Homo sapiens) (P08684 whole entry, looked up): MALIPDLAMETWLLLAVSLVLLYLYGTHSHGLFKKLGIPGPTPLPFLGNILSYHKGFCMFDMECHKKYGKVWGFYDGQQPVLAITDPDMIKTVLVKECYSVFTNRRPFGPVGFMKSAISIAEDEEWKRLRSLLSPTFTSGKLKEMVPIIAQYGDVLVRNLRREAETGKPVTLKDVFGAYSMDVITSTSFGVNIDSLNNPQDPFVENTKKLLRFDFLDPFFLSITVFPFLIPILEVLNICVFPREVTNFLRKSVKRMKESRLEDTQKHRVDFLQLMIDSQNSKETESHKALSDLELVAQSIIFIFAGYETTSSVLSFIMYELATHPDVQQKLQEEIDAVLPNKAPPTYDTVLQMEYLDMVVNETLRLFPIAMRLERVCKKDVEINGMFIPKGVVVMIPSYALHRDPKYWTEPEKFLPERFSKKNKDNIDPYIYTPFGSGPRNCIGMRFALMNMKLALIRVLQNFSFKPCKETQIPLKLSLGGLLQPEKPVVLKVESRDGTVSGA
Chain of Luciferin 4-monooxygenase (Photinus pyralis) (P08659 whole entry, looked up): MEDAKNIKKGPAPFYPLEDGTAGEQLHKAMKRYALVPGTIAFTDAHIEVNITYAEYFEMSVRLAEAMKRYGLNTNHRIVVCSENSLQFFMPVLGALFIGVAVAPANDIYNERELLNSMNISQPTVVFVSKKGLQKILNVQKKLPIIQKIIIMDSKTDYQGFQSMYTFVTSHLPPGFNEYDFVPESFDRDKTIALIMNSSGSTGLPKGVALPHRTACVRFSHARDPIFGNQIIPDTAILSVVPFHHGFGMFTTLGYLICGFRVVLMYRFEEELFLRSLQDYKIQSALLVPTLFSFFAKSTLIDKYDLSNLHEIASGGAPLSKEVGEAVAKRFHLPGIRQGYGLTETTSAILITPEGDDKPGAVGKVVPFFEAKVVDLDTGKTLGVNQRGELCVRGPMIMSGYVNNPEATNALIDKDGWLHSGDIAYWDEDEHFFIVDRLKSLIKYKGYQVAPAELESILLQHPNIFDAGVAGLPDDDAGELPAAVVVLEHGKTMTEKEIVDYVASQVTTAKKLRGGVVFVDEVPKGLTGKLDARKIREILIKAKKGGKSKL
Chain of ATP-dependent 6-phosphofructokinase (Trypanosoma brucei brucei) (O15648 whole entry, looked up): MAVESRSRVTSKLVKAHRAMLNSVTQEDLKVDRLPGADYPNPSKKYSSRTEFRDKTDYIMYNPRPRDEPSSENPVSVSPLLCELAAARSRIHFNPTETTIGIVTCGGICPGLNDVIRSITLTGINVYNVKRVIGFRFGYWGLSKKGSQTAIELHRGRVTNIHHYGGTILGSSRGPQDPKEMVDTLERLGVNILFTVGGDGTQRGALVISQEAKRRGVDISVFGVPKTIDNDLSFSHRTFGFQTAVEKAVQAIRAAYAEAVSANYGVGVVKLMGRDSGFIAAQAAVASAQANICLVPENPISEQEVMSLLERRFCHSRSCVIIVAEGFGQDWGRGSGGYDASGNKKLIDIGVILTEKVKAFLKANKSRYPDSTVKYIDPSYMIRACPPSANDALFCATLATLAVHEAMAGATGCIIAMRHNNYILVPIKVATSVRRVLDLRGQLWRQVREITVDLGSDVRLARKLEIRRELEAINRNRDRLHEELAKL

SMILES	outcome [1]	activity change, negative = inhibition [2]	outcome [3]	Potency [4]	Potency [5]	Potency [6]	activity change, negative = inhibition [7]	max response [7, 15] [%]	max response [7, 16] [%]	Potency [8]	outcome [9]	Potency [10]	Potency [11]	Potency [12]	activity, negative = inhibition ([13]; parasite line A)	activity, negative = inhibition ([13]; parasite line B)	Potency (AS120)	Potency (ATS189)	Potency (DFO2036)	Potency [14]
C[C@@H]1NCCc2cc(O)c(O)cc21	inactive	-2.85% (inactive)	inactive	> 20.6 µM (inactive)	> 20.6 µM (inactive)	inactive	-2.45% (inactive)	-9.01	-11.5	inactive										
C=C(C)[C@H]1[C@H]2OC(=O)[C@@H]1[C@]1(O)C[C@H]3O[C@]34C(=O)O[C@H]2[C@@]14C	inactive	-0.55% (inactive)	inactive	> 20.6 µM (inactive)	> 20.6 µM (inactive)	inactive	-0.482% (inactive)	-3.6	-3.43	inactive	inactive									
CC1=CC(=O)C2=C(C)C[C@@H](O)[C@@H]3[C@@H](OC(=O)[C@H]3C)[C@H]12	inactive	-5.22% (inactive)	inactive	> 20.6 µM (inactive)	> 20.6 µM (inactive)	inactive	-1.62% (inactive)	-12.9	-12		inactive									
COc1ccc(C(=O)OC2C[C@H]3CC[C@@H](C2)N3C)cc1OC (stereo partly drawn)		-18.9% (inactive)	inactive	> 20.6 µM (inactive)	> 20.6 µM (inactive)	inactive	0.262% (inactive)	-3.69	-3.27	inactive	inactive	inactive								
CN1CCC2=C[C@H](O)[C@@H]3OC(=O)c4cc5c(cc4[C@H]3[C@H]21)OCO5	inactive	-12.8% (inactive)	inactive	> 20.6 µM (inactive)	> 20.6 µM (inactive)	inactive	0.357% (inactive)	-2.84	-1.93	inactive										
C[C@@H]1O[C@H](O[C@@H]2C=C3CC[C@H]4[C@@H](CC[C@]5(C)[C@@H](c6ccc(=O)oc6)CC[C@]45O)[C@@]3(C)CC2)[C@@H](O)[C@H](O)[C@@H]1O				> 20.6 µM (inactive)	> 20.6 µM (inactive)		-8.45% (inactive)	-11.6	-25.4	inactive	inactive	inactive	inactive	inactive	-2.59% (inactive)	-11.4% (inactive)	inactive	inactive	inactive	
COc1cc2c(cc1O)C[C@H]1c3c(cc(O)c(OC)c3-2)CCN1C		-8.08% (inactive)	inactive	> 20.6 µM (inactive) and > 46 µM (inactive)	> 20.6 µM (inactive) and > 46 µM (inactive)		0.193% (inactive)	3.24	4.01	inactive	inactive	2.51 µM (active)								inactive

Reference: PubChem BioAssay (NCATS)
